These results are taken from PubChem BioAssay (NCATS).

Assay [1] in a line: qHTS for compounds that reverse cellular toxicity of Amyloid beta (A-beta) peptide in yeast: LOPAC Validation Assay (AID 720559; active = well fitted curve in the direction sought with a large enough effect; an effect the other way counts as inactive or inconclusive;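 note: plate controls were DMSO for no effect and equimolar ferric chloride plus clioquinol rescue for full effect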). An outline of the steps: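 Medium dispensed, compounds pinned, A-beta yeast suspension added; plates held at 30 C for 48 hr; absorbance measured at 600 nm to gauge growth; values scaled between DMSO and FeCl3/clioquinol (equimolar) controls.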
Assay [2] in a line: qHTS for Activators of Parkin Expression: LOPAC Validation Assay (NLuc Reporter) (AID 720572; active = well fitted curve in the direction sought with a large enough effect; an effect the other way counts as inactive or inconclusive). The method, boiled down:
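NLuc signal, read 10 min after reagent and following a prior FLuc read, is normalized to DMSO (0) and positive controls (100%). Cells: neuronal Parkin-promoter coincidence reporter line; compounds tested 7-point, 24 h, 37 C, 5% CO2.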
On the technique in general: Quantitative high-throughput screening tests each substance at several concentrations.

Assay [3] can be described thus: qHTS for Activators of Parkin Expression: LOPAC Validation Assay (FLuc Reporter) (AID 720573; active = well fitted curve in the direction sought with a large enough effect; an effect the other way counts as inactive or inconclusive). An outline of the steps: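 Cells seeded, 24 h; compounds pinned, 7-pt dose response; 24 h at 37 C/5% CO2; volume reduced; FLuc reagent 10 min RT; luminescence read. Normalization: DMSO = 0, positive control = 100%.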
Assay [4] in a line: qHTS assay for small molecule agonists of the antioxidant response element (ARE) signaling pathway measured by Nrf2-dependant transcriptional activity (AID 720636; active = well fitted curve in the direction sought with a large enough effect in the repeat runs; an effect the other way counts as inactive or inconclusive;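 note: HepG2 cells with an ARE-driven luciferase reporter; % of control where 0% means no effect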). The method, boiled down:
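Attachment 6 hr at 37 C, then compound versus DMSO vehicle for 16 hr in ARE-luc HepG2 cells (1% dialyzed FBS); luminescence recorded 30 min after ONE-Glo addition at room temperature.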

Assay [5] can be described thus: qHTS assay for small molecule antagonists of the retinoid-related orphan receptor gamma (ROR-gamma) signaling pathway - cell viability counter screen (AID 720652; active = well fitted curve in the direction sought with a large enough effect in the repeat runs; an effect the other way counts as inactive or inconclusive;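 note: CHO reporter cells with doxycycline-induced ROR-gamma expression; compound exposure lasted 16 hr before ATP read; % is set by controls: 0 for no effect and ±100 for the full control effect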). The method, boiled down:
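CHO RORE-LUC/TET-ROR line, 1,000 cells/well, 37 C 5% CO2 5 hr; cpd or DMSO + doxycycline induction, 16 hr. CellTiter-Glo, 30 min RT, luminescence = ATP content.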

In assay [6] the target is T1, Hexokinase-4 (Homo sapiens) + Glucokinase regulatory protein (Homo sapiens) (UniProt P35557+Q14397). Kind of assay: qHTS assay for inhibitors of recombinant human GCK-GKRP interaction: Diaphorase-coupled assay (AID 743205; active = well fitted curve in the direction sought with a large enough effect; an effect the other way counts as inactive or inconclusive). An outline of the steps:
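25 mM Hepes pH 7.6, 5 mM glucose, 0.4 mM ATP, 4 U/ml G6PDH; 10 nM each GST-GCK/FLAG-GKRP. Kinetic fluorescence read, 1/min × 30 min. Normalized: DMSO ± enzyme = max/min.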

The target in assay [7] is T1, Hexokinase-4 (Homo sapiens) + Glucokinase regulatory protein (Homo sapiens). The assay is described as follows: qHTS assay for inhibitors of recombinant human GCK-GKRP interaction: HTRF assay (AID 743207; active = well fitted curve in the direction sought with a large enough effect; an effect the other way counts as inactive or inconclusive;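 note: 0% = DMSO with GCK present and -100% = DMSO wells lacking GCK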). An outline of the steps: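 5 nM GST-GCK + 5 nM FLAG-GKRP + 2 uM S6P, pH 7.1 buffer (25 mM Hepes, 2 mM MgCl2, 25 mM KCl, 1 mM DTT, Tween/BSA); pin-transferred cpd; anti-FLAG XL665/anti-GST K; 60 min RT; HTRF.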

A short description of assay [8]: qHTS Assay for Identifying Gametocytocidal Compounds (AID 743244; active = well fitted curve in the direction sought with a large enough effect; an effect the other way counts as inactive or inconclusive; note: potency is the fitted concentration of half-maximal effect;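 for max response: % is set by controls: 0 for no effect and ±100 for the full control effect; actives lower the fluorescent signal which means gametocytes are killed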). The note with it: P. falciparum 3D7 stage III-V gametocytes, alamarBlue, 72 h; max response: stronger effect = lower value. An outline of the steps: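 P. falciparum 3D7 stage III–V gametocytes (20,000 cells/well) were exposed to compounds for 72 h at 37 °C, 5% CO2. AlamarBlue was then added for 24 h; decreased resorufin fluorescence (Ex 525/Em 598 nm) indicated loss of viability.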

Assay [9] in a line: qHTS assay for cell viability of HEK293 cells (AID 743288; active = well fitted curve in the direction sought with a large enough effect; an effect the other way counts as inactive or inconclusive; note: potency is the fitted concentration of half-maximal effect; nearly all actives have a fitted effect of over 50% in size). As to conditions: ATP luminescence (CellTiter-Glo), 18 h; max response: stronger effect = lower value. The method, boiled down: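 Viable-cell counts were inferred from luciferase-based ATP content in HEK293 cells seeded at 2,000/well, pre-incubated ≥5 h, then dosed with DMSO-solubilised compounds for 18 h at 37 C.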
Assay [10] is described as follows: qHTS profiling of the MIPE4 collection as inhibitors of Plasmodium falciparum (3D7) proliferation (AID 743344).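 Note: scaled between DMSO vehicle wells and 0.29 µM artemisinin as full inhibition.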 As to conditions: P. falciparum 3D7 in erythrocytes, SYBR Green DNA fluorescence, 72 h; at 28.5 µM (top of the series) unless noted. An outline of the steps: (§1)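 Parasite DNA was quantified by SYBR Green I fluorescence (ex 485, em 535 nm) after overnight lysis in saponin/Triton buffer at room temperature. Cultures at 0.3% parasitemia and 2.5% hematocrit were first exposed to compound for 72 h at 37 C; signals were normalised to artemisinin (0.29 uM) and vehicle wells.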

A short description of assay [11]: qHTS profiling of the MIPE4 collection as inhibitors of Plasmodium falciparum (DD2) proliferation (AID 743345). As to conditions: P. falciparum Dd2 in erythrocytes, SYBR Green DNA, 72 h; at 28.5 µM (top of the series) unless noted. An outline of the steps:
as §1

A short description of assay [12]: qHTS profiling of the MIPE4 collection as inhibitors of Plasmodium falciparum (DD2) proliferation (Rep 2) (AID 743346). As to conditions: P. falciparum Dd2 in erythrocytes, SYBR Green DNA, 72 h; at 28.5 µM (top of the series) unless noted. An outline of the steps:
as §1

A short description of assay [13]: qHTS profiling of the MIPE4 collection as inhibitors of Plasmodium falciparum (HB3) proliferation (AID 743347).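 Note: plate controls were DMSO vehicle wells for no effect and artemisinin wells for full effect.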 The note with it: P. falciparum HB3 in erythrocytes, SYBR Green DNA, 72 h; at 28.5 µM (top of the series) unless noted. The method, boiled down:
as §1

Assay [14] can be described thus: qHTS profiling for inhibitors of Plasmodium falciparum (3D7) proliferation (AID 743322).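 Note: infected erythrocytes exposed to compound for 72 h before lysis; 100% = DMSO vehicle wells and 0% = 0.29 µM artemisinin.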 As to conditions: P. falciparum 3D7 proliferation; at 28.7 µM (top of the series) unless noted. The method, boiled down:
as §1

Assay [15] is described as follows: qHTS profiling for inhibitors of Plasmodium falciparum (DD2) proliferation (AID 743323). The note with it: lower = more inhibition; at 28.7 µM (top of the series) unless noted. The method, boiled down: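 SYBR Green fluorescence (ex 485, em 535 nm) of lysed cultures gives parasite DNA content; wells normalized to artemisinin (0.29 uM) and DMSO controls. Infected red cells: 0.3% parasitemia, 2.5% hematocrit, 72 h, 37 C.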

The nature of assay [16]: qHTS profiling for inhibitors of Plasmodium falciparum (HB3) proliferation (AID 743324; active = well fitted curve in the direction sought with a large enough effect; an effect the other way counts as inactive or inconclusive;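 note: 100% = DMSO vehicle wells and 0% = artemisinin-treated control wells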). The note with it: Plasmodium falciparum HB3 blood-stage proliferation; at 28.7 µM (top of the series) unless noted. An outline of the steps: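 SYBR Green fluorescence (485 ex/535 em) of lysed cultures, incubated overnight at room temperature in the dark, quantifies parasite DNA. Infected erythrocytes at 0.3% parasitemia and 2.5% hematocrit were exposed 72 h; values normalized to DMSO and 0.29 uM artemisinin controls.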

Values joined by “and” are separate entries in the source; they are usually repeats but may differ in a detail not shown here. Identical values can stand only once. Inconclusive results are not listed. Active and inactive are the calls of the source. Unless noted, the rule behind the calls is not given here.

T1 sequence (P35557 whole entry, looked up): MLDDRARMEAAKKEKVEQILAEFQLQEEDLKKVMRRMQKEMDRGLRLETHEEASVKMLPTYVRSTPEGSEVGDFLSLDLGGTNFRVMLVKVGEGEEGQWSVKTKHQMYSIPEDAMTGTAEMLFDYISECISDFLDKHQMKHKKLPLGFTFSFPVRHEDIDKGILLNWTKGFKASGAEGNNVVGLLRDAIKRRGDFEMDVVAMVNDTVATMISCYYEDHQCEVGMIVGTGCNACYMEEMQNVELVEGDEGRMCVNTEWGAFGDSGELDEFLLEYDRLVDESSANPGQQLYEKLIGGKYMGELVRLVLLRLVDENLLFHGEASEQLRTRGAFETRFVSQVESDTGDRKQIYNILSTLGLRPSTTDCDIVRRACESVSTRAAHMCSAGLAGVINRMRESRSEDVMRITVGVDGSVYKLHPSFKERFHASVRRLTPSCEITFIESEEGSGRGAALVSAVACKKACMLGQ
T1 sequence (Q14397 whole entry, looked up): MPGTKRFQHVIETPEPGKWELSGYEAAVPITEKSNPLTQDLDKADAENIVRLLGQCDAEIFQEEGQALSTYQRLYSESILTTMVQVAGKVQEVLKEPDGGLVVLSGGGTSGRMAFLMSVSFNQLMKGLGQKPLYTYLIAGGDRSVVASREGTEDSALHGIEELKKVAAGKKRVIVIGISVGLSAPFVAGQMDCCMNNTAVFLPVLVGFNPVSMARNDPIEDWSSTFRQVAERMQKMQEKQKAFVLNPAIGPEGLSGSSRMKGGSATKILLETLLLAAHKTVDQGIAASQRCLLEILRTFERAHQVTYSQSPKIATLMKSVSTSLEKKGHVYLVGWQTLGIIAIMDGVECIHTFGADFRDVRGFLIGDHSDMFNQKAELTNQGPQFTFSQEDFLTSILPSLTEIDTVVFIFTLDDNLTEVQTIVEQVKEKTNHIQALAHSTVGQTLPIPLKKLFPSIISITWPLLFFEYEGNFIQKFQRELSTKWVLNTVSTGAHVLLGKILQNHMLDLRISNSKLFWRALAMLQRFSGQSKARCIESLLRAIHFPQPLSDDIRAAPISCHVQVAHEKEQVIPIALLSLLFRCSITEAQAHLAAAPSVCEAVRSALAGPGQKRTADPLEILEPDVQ

`Cn1cnc([N+](=O)[O-])c1Sc1ncnc2nc[nH]c12`: the result in [1], in assay [3], in assay [4], in [5], in [6] and in [7] was inactive. The Potency entry in assay [2] was “inactive”. The Potency in assay [8] is 39.8 µM (active) and 1.26 µM (active); in assay [9] it was 4.47 µM (active) and 5.01 µM (active). This compound also displayed a parasite growth, % of DMSO control in assay [10] of 47.3%. In addition, in [11], the parasite growth remaining, % of DMSO control (lower = more inhibition) turned out to be 87.7%. Further, the parasite growth, % of control (lower = inhibition) in [12] was determined as 33.8%. The same compound came in with a growth, % of control in [13] of 45.9%.
`CCOC(=O)N1CCC(=C2c3ccc(Cl)cc3CCc3cccnc32)CC1`: the call in assay [1], in assay [3], in assay [6] and in [7] was inactive. For the same compound, in [2], the Potency result was “inactive”. Moreover, in [10], the parasite growth, % of DMSO control was 14.5%. In assay [11], this compound had a parasite growth remaining, % of DMSO control (lower = more inhibition) of 56.2%. The parasite growth, % of control (lower = inhibition) in assay [12] is 28.5%.
Consider `O=C(O)c1ccc(-c2c[nH]c3ccc(-c4ccccc4)cc23)cc1C1CCCC1`, for which the max response in assay [8] is 15.6% (inactive). Also, the remaining parasite growth % (stronger effect = lower value) in [14] was -0.426%. Besides, in assay [15], the activity, percent of control worked out at 0.0014%. Also, the remaining proliferation (% of control), lower = more inhibition in assay [16] was -0.0688%.
Consider `CCCn1c(=O)c2[nH]c(C34CC5CC3C[C@@H](C5)C4)nc2n(CCC)c1=O`, for which the max response in assay [8] is 25.8% (inactive). The remaining parasite growth % (stronger effect = lower value) in assay [14] came out at 89.8%. In assay [15], this compound gave an activity, percent of control of 85.1%. The remaining proliferation (% of control), lower = more inhibition in [16] worked out at 59.4%. Besides, in assay [10], the parasite growth, % of DMSO control amounted to 16.5%. In assay [11], the parasite growth remaining, % of DMSO control (lower = more inhibition) was 77.4%. The parasite growth, % of control (lower = inhibition) in assay [12] turned out to be 17.3%.
For `O=C(c1cc(Cc2n[nH]c(=O)c3ccccc23)ccc1F)N1CCN(C(=O)C2CC2)CC1`, the max response in assay [8] was 10.8% (inactive). The remaining parasite growth % (stronger effect = lower value) in assay [14] was 88.8% and 97.4%. Also, the activity, percent of control in assay [15] is 97.9% and 99.7%. For the same compound, the remaining proliferation (% of control), lower = more inhibition in assay [16] was 57.9% and 59.4%. This compound came in with a parasite growth, % of DMSO control in [10] of 23.5%. The compound further showed a parasite growth remaining, % of DMSO control (lower = more inhibition) in assay [11] of 92.7%. In assay [12], this compound had a parasite growth, % of control (lower = inhibition) of 44.7%. The compound also displayed a growth, % of control in assay [13] of 35.9%.
In the case of `CNC(=O)c1ccc(N2C(=S)N(c3ccc(C#N)c(C(F)(F)F)c3)C(=O)C2(C)C)cc1F`, the max response in assay [8] is 12% (inactive). In addition, in assay [14], the remaining parasite growth % (stronger effect = lower value) was found to be 87.6%. For the same compound, in assay [15], the activity, percent of control is 87.8%. Besides, the remaining proliferation (% of control), lower = more inhibition in assay [16] came out at 62.8%. Moreover, in assay [10], the parasite growth, % of DMSO control turned out to be 53.9%. This compound returned a parasite growth remaining, % of DMSO control (lower = more inhibition) in [11] of 86.3%. In assay [12], this compound showed a parasite growth, % of control (lower = inhibition) of 53.7%. Moreover, the growth, % of control in [13] is 41.9%.
